Source: PubChem BioAssay AID651636 (Sanford-Burnham Center for Chemical Genomics, 2012)
Hit rate of the full screen: of about 360,000 compounds, about 3,000 (0.83%) were called active. Shown is part of a subset that was picked to be rich in actives. Unmarked numbers belong to inactive results. No stated cut-off is given here; in the data, active means inhibition above about 38%; inactive means the rest.

What follows are compounds tested against G-protein coupled receptor 183 (Homo sapiens) (UniProt P32249) (assay: EBI2 receptor antagonists, beta-arrestin recruitment, primary screen, cell-based, luminescence, 7a,25-OHC stimulation, uHTS (AID 651636;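 further: enzyme fragment complementation signal reports receptor beta-arrestin coupling in cells; 0% = agonist plus DMSO wells and 100% = wells without agonist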)). Conditions: 7a,25-OHC stimulated, at 5 µM, active compounds read high.
G-protein coupled receptor 183 (Homo sapiens), sequence (P32249 whole entry, looked up, the tested form may be a part): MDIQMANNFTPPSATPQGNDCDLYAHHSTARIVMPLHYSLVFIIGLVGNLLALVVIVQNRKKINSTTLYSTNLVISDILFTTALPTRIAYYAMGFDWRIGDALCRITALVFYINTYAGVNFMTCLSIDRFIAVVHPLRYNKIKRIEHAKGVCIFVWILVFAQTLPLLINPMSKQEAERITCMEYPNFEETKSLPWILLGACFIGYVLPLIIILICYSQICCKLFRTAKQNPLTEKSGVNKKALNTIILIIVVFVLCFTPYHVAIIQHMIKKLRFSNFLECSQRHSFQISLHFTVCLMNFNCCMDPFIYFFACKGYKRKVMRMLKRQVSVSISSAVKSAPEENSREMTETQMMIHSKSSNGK

| Structure (SMILES) | inhibition |
| --- | --- |
| CCOC(=O)c1cnc(SCc2nc(N)nc(Nc3ccc(OC)cc3)n2)nc1N | -2.38% |
| COc1ccccc1C(=O)Nc1ccc(OCC(=O)N2CCCCC2)cc1 | -5.13% |
| Cc1cs/c(=N\N=C\c2ccc(O)cc2)n1Cc1ccco1 | 50.6% (active) |
| COc1ccccc1C(=O)N1C(CC(=O)Nc2ccccc2C)C(=O)NC2CCCCC21 (configuration not stated) | 3.5% |
| Cc1cc(OCC(=O)N2CCN(c3ncccn3)CC2)ccc1Cl | 86.6% (active) |
| Cc1c(CN2CCCC(C(=O)c3cccc(Cl)c3)C2)c(=O)n(-c2ccccc2)n1C (configuration not stated) | 5.82% |
| CCc1nc2ccc(C(=O)N3CCN(c4cccc(Cl)c4)CC3)cc2nc1CC | -4.92% |
| Cc1nc(-c2ccc(Cl)cc2)sc1C(=O)CBr | 10.7% |
| CCC(C(=O)OC)n1cnc2c(oc3ccccc32)c1=O (configuration not stated) | 3.69% |
| COc1ccc(N2CCN(C(=O)c3cccs3)CC2)cc1 | -0.686% |
| Cc1oc2nc(SCC(=O)NCc3cccnc3)nc(N)c2c1C | -8.34% |
| Fc1ccc(Cn2nnnc2C(c2cccs2)N2CCCCCC2)cc1 (configuration not stated) | 6.98% |
| O=C(NCN1CCN(CCO)CC1)c1cnccn1 | -9.7% |
| COC(=O)[C@@]12C[C@@H](CC(=O)NCCCCc3ccccc3)C(=O)N(Cc3ccccc3)C1=CCC(C)(C)C2 | 17.4% |
| O=C(NCC(O)c1ccc([N+](=O)[O-])cc1)C1CCCCC1 (configuration not stated) | 19.3% |
| COc1ccc(CN(Cc2ccco2)S(=O)(=O)c2ccc(S(=O)(=O)N3CCCC3)cc2)cc1 | -7.47% |
| COCCNc1nc2nonc2nc1N(C)Cc1ccc(C)cc1 | -3.45% |
| Cc1cccc(N=C2SC(C)CN2C(=O)CN2C(=O)NC3(CCCC3)C2=O)c1 (configuration not stated) | 8.85% |
| COc1ccc(Sc2ccc(NC(=O)c3cccc(Cl)c3)cc2C#N)cc1 | 19.1% |
| CCOC(=O)N1CCN(C(=O)COc2ccc(Br)cc2)CC1 | 89% (active) |
| O=C(CCNS(=O)(=O)c1ccccc1)NCCSc1ccc(Br)cc1 | 51.2% (active) |
| CCOc1cc(-c2noc(CCC(=O)N3CCOCC3)n2)ccc1OC | -2.72% |

| Structure (SMILES) | inhibition |
| --- | --- |
| CC(=O)c1nn(-c2ccc(C)cc2)cc1C(=O)c1cccc(Br)c1 | 46.1% (active) |
| COc1ccc(C(C(=O)NC2CCCCC2)N(C(=O)c2snc(C(N)=O)c2N)c2ccccc2OC)cc1 (configuration not stated) | 48.7% (active) |
| CC(=O)CCS(=O)(=O)c1ccc(C)c(C)c1 | -7.62% |
| C=CCOc1c(CNn2cn[nH]c2=S)cccc1OC | -9.2% |
| Cc1nc(C(F)(F)F)ccc1C(=O)N1CCC1(C)C(=O)NS(=O)(=O)c1ccc(F)cc1F (configuration not stated) | 3.24% |
| Cc1cccc(NC(=O)c2nc(S(=O)(=O)Cc3ccccc3)ncc2Cl)c1 | 66% (active) |
| COc1cc(/C=C(/NC(=O)c2ccccc2)C(=O)Nc2cccc(O)c2)c([N+](=O)[O-])cc1OC | 5.05% |
| CCCC(c1nnnn1C(C)(C)C)N1CCN(Cc2ccccc2)CC1 (configuration not stated) | 12.5% |
| CC(=O)Nc1ccc(CNc2nc(NCCN(C)C)nc3cc(-c4ccccc4)sc23)cc1 | 0.94% |
| O=C(/C=C/c1cccc([N+](=O)[O-])c1)OCC(=O)N1CCOCC1 | 1.92% |
| CC(C)CN1C(=O)CN(S(C)(=O)=O)CC1(C)C(=O)NCc1ccccc1 (configuration not stated) | -1.75% |
| CCCS(=O)(=O)NC(=O)C1(C)CCCN(C(=O)c2cc(C)on2)C1 (configuration not stated) | -3.5% |
| CSCCC(C(=O)NC1=NCCS1)N1C(=O)c2ccccc2C1=O (configuration not stated) | 1.85% |
| COc1ccc2cc(C3=CC(=O)C[C@H](c4ccc5c(c4)OCO5)C3)ccc2c1 | 71.7% (active) |
| Cc1cccc(N(CC(=O)Nc2ccc(-c3nc4ccc(C)cc4s3)cc2)S(C)(=O)=O)c1 | 9.99% |
| Cc1cccc(NC(=O)CN2CCN(C(=O)C3CCN(C(=O)/C=C/c4ccccc4)CC3)CC2)c1C | 79.2% (active) |
| CC(=O)/C(=N\Nc1ccc(Cl)cc1Cl)Sc1cccc2cccnc12 | 63.7% (active) |
| CC(OC(=O)c1ccc(-n2cnnn2)cc1)C(=O)NCc1ccccc1 (configuration not stated) | -7.1% |
| CCOc1ccc(-c2noc(CCC(=O)NC3CCCC3)n2)cc1OC | 8.53% |
| O=C1NC(Cc2ccccc2)c2nc3ccc(Br)cc3c(=O)n2-c2cc3ccccc3cc21 (configuration not stated) | 37.7% |
| Cc1ccc(OCC(O)CN2CCN(CC(O)COc3ccc(C)cc3Cl)CC2)c(Cl)c1 (configuration not stated) | 4.54% |
| CC(C)c1ccc(N2CC(C(=O)Nc3nccs3)CC2=O)cc1 (configuration not stated) | 5.79% |

| Structure (SMILES) | inhibition |
| --- | --- |
| COc1ccc(CN2C(=O)CN=C2Nc2ccc(C)cc2C)cc1 | -8.98% |
| CC1CC(C)CN(CCCNC(=O)Cn2ncc3c([nH]c4ccccc43)c2=O)C1 (configuration not stated) | 5.19% |
| COc1ccc(NC(=O)N2CCCC(C(=O)Nc3ccccc3OC)C2)cc1 (configuration not stated) | 18.7% |
| CCc1nc2c(OCc3ccc(Cl)cc3Cl)cccn2c1N(C)C(=O)C(C)C | 36.4% |
| C=CCNc1nc(N)c(C(=C(C#N)C#N)c2ccccc2)s1 | -6.63% |
| Cc1cccc(C(=O)NNC(=O)CSc2nnc(C(C)C)n2C)c1 | 2.91% |
| COc1ccccc1CNC(=O)C1Cc2ccccc2C(=O)O1 (configuration not stated) | -4.46% |
| Cc1cc(Cl)c2oc(C(=O)N3CCC(O)(c4ccccc4)CC3)c(C)c2c1 | 73.4% (active) |
| COc1ccc(OC)c(C(=O)c2coc3ccc(O)c(CN4CCOCC4)c23)c1 | 37% (active) |
| CCCc1[nH]nc2c1C(c1ccc(Br)s1)C(C#N)=C(N)O2 (configuration not stated) | -18.9% |
| C=CCOC(=O)C1=C[C@@H](c2ccccc2)C[C@@H](OCc2ccc(CO)cc2)O1 | 7.13% |
| O=C(c1cc2ccccc2o1)N1CCN(c2cccc(C(F)(F)F)c2)CC1 | 36.7% |
| O=C(NCc1ccc(Cl)cc1)c1cc(=O)nc2sc(-c3ccccc3)nn12 | 49.6% (active) |
| O/N=C(\c1ccc2c(c1)OCCO2)C1CCCCC1 | 4.5% |
| CN(C)C(=O)c1cccc(-c2cnc3c(NC=O)cc(-c4ccc(F)cc4)cn23)c1 | 8.37% |
| N#Cc1ncc(C(F)(F)F)cc1Oc1cccnc1 | -11% |
| Cc1ccc2oc(=O)c3cnn(CC(=O)N(Cc4ccco4)C4CCCCC4)c3c2c1 | 86.2% (active) |
| CCOC(=O)N1CCN(C(=O)COC(=O)c2cccc(S(C)(=O)=O)c2)CC1 | -8.93% |
| O=C(Nc1ccc2c(c1)CCC2)c1cccc(S(=O)(=O)N2CCN(c3ccc(F)cc3)CC2)c1 | -5.81% |
| Cc1ccc(NC(=O)C2CCC(C(C)(C)C)CC2)cc1S(=O)(=O)N1CCOCC1 (configuration not stated) | -1.74% |
| Cc1ccc(S(=O)(=O)N2[C@@H](Cc3ccccc3)CO[C@H]2CC(=O)OCc2ccccc2)cc1 | 23% |
| O=C(c1cc2ccccc2o1)N1CCN(Cc2ccccc2)CC1 | 65.2% (active) |

| Structure (SMILES) | inhibition |
| --- | --- |
| CC(=O)NC(Cc1ccccc1)C(=O)NC1CCN(c2ncccc2[N+](=O)[O-])CC1 (configuration not stated) | 5.83% |
| CCCCC(=O)N(C)c1c(CC)nc2c(OCc3ccc(S(C)(=O)=O)cc3)cccn12 | -7.39% |
| O=C(COc1ccc(Cl)cc1)NCCSc1ccccc1 | 26.9% |
| CN(C)c1nc(=Nc2cccc(Cl)c2)ss1 | 1.94% |
| CCCc1cc(=O)[nH]c(SCC(=O)N2CCN(S(=O)(=O)c3ccc(C)cc3C)CC2)n1 | -2.8% |
| O=C(Cc1ccccn1)c1ccc(O)cc1O | 9.45% |
| CC(=O)c1ccc(S(=O)(=O)N2CCN(c3nc4c(C)c(C)ccc4cc3C#N)CC2)cc1 | 15.8% |
| CSCCC(NC(=O)COc1ccccc1)C(=O)N1CCN(c2cccc(C(F)(F)F)c2)CC1 (configuration not stated) | 26.3% |
| FC(F)(F)Oc1ccccc1C(c1nnnn1C1CCCCC1)N1CCN(C/C=C/c2ccccc2)CC1 (configuration not stated) | 70.3% (active) |
| CCOC(=O)N1CCN(C(=O)COc2ccc(Cl)cc2C)CC1 | 63.5% (active) |
| O=C(NC(CC(=O)N1CCN(c2ccccc2)CC1)c1ccccc1)c1ccccc1Cl (configuration not stated) | 11.4% |
| NS(=O)(=O)c1ccccc1NC(=O)c1c(O)c2ccccc2[nH]c1=O | 2.5% |
| COc1ccc(C(c2nnnn2C2CCCCC2)N2CCN(c3ccccc3F)CC2)cc1 (configuration not stated) | 31.1% |
| COC(=O)c1ccc(/C=N/N2C(C)CCCC2C)cc1 (configuration not stated) | -2.67% |
| CSc1nnc(CNC(=O)c2ccccc2)n1-c1ccc(F)cc1 | -8.06% |
| Cn1c(SCC(=O)OC2CCCCC2)nnc1-c1ccc(S(=O)(=O)N2CCCC2)cc1 | 0.352% |
| CCOc1ccc(C(=O)N(Cc2ccc(N(C)C)cc2)C2CCS(=O)(=O)C2)cc1 (configuration not stated) | 7.56% |
| c1ccc(C[C@H]2CNCCN2CCC23CC4CC(CC(C4)C2)C3)cc1 | -9.28% |
| CCCCc1ccc(NS(=O)(=O)c2cccc(C(=O)N3CCCN(C)CC3)c2)cc1 | -4.46% |
| COc1ccc([C@H]2CC(=O)C=C(c3ccc(CO)cc3)C2)cc1 | 29.6% |
| COc1ccccc1N1CCN(C(=O)c2ccc(NC3=NC4CS(=O)(=O)CC4S3)cc2)CC1 (configuration not stated) | -5.44% |
